Assay outcomes (PubChem BioAssay)
The list is not random: actives were taken first. Their share in the collection is about 5%.
SENP8 block-1: inhibitors of human SENP8 protease; Q96LD8; recombinant SENP8, Nedd8 substrate fluorescence; inhibition, % at 20 µM; AID 602440; hit rate 0.64% among 360,000; in the data active = inhibition mostly above about 40%, no sharp cut-off; inactive = mostly below about 27%
SENP7 block: inhibitors of human SENP7 protease. AID 434973. hit rate 1.5% among 330,000. inhibition, % at 5 µM. recombinant SENP7, Z-RLRGG-aminoluciferin luminescence, 40 min;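 active = inhibition above about 50% at the single test dose, limit read from the data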
AHR act: activates the human aryl hydrocarbon receptor | P35869 | AHR-responsive luciferase reporter cells, luminescence | activation, % at 5 µM | hit rate 2.5% among 320,000 | AID 2796; in the data active = activation above about 47%
EBI2 antag: antagonists of human EBI2 receptor | hit rate 0.81% among 360,000 | inhibition, % at 5 µM | AID 651636 | EBI2 beta-arrestin recruitment, luminescence, 7a,25-OHC stimulated | P32249; in the data active = inhibition above about 38%;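 note: enzyme fragment complementation signal reports receptor beta-arrestin coupling in cells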
SENP6 block: blocks the human protease SENP6; Recombinant SENP6 catalytic domain, aminoluciferin luminescence; inhibition, % at 10 µM; hit rate 1.8% among 330,000;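 active = inhibition above about 50% at the single tested dose, limit read from the data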
SENP8 block-2: blocks the human protease SENP8; Q96LD8; purified SENP8, Z-RLRGG-aminoluciferin cleavage, luminescence; inhibition, % at 10 µM; hit rate 1.2% among 330,000; AID 2540; in the data active = inhibition above about 50%
Numbers stand for hits; n = inactive; x = no result given.

SMILES	SENP8 block-1	SENP7 block	AHR act	EBI2 antag	SENP6 block	SENP8 block-2
Cn1nc(C(C)(C)C)cc1N1C(=O)CCC1(C)C(=O)NC1CCCC1 (stereo unspecified)	n	x	x	n	x	x
c1ccc(-c2cccs2)nc1	n	n	n	n	n	n
O=C(CCCc1nc2ccccc2s1)NNC(=O)CCN1CCN(Cc2ccccc2)CC1	n	n	n	n	n	n
O=C(CNC(=O)c1ccc2c(c1)OCCO2)N/N=C/c1ccc([N+](=O)[O-])cc1	n	n	n	n	n	n
COc1cc(OC)cc(-c2nc(-c3ccc(Br)cc3)no2)c1	n	n	n	n	n	n
COc1cccc(CCNC(=O)CCCC(=O)c2ccccc2)c1	n	n	n	n	n	n
O=C(NNc1c2ccccc2nc2ccccc12)c1ccccc1Cl	n	n	58.2	n	n	n
COc1ccccc1-c1cnc(C(O)c2ccc(C)cc2C)[nH]1 (stereo unspecified)	n	x	x	n	x	x
COc1cc2ccccc2cc1C(=O)Nc1nccs1	n	n	56.9	n	n	n
O=C(OCC(=O)N1CCOCC1)c1c(Cl)ccc(Cl)c1Cl	n	n	48	n	n	n
Cn1c(=NC(=O)C(C)(C)C)sc2cccc(F)c21	n	n	n	n	n	n
COc1ccc(NC(=S)N(CCc2c(C)[nH]c3ccc(C)cc23)Cc2cccs2)cc1	n	n	64	n	n	n
Cc1ccc(N=Cc2cc(Cc3ccccc3Cl)cc([N+](=O)[O-])c2O)c(O)c1	52	n	n	n	n	n
CCc1ccc2c(c1)C(=O)c1ccccc1C2=O	n	83	n	n	78	79
FCCCOc1ccc(-c2ccnc(-c3ccccc3)n2)cc1	n	n	52	n	n	n
COc1ccccc1NC(=O)CC1S/C(=N/N=C(\C)C2CCCCC2)NC1=O (stereo unspecified)	n	n	n	n	n	n
Cc1cccc(C)c1-n1nnnc1C1c2ccccc2C(=O)N1CCOc1ccccc1 (stereo unspecified)	n	x	x	n	x	x
Cc1ccc2c(c1)c(-c1ccccc1)nc1nncn12	n	n	53	n	n	n
COc1cc(OC)cc(C(=O)N[C@H](C(=O)OCC(=O)Nc2ccc3c(c2)OCO3)C(C)C)c1	n	n	n	n	n	n
COc1ccc(N2CCN(C(=O)CSc3ccc([N+](=O)[O-])cc3)CC2)cc1	n	n	n	n	n	n
COc1ccc(N(CC(=O)N/N=C/c2ccc(OC3CSC3)cc2)S(=O)(=O)c2ccccc2)cc1	n	n	n	n	n	n
CC(NC(C(=O)c1ccccc1)c1ccccc1)c1ccccc1 (stereo unspecified)	n	x	x	n	x	x
Cc1nc(N)sc1C(=O)N/N=C/c1ccc([N+](=O)[O-])cc1	n	n	n	n	n	n
O=c1[nH]c2cc3c(cc2cc1CN(Cc1cccnc1)C(=S)NCc1ccco1)OCO3	n	n	66	n	n	n
O=c1[nH]c2ccccc2nc1CCc1ccccc1	n	n	58	n	n	n
SMILES	SENP8 block-1	SENP7 block	AHR act	EBI2 antag	SENP6 block	SENP8 block-2
Cc1nn(-c2ccccc2)c(C)c1/C=N/NC(=O)CSc1nnc(SCc2ccccc2Cl)s1	n	n	n	n	71	61
CC(=O)Nc1sc(NC(=O)c2ccccc2)nc1-c1cccs1	n	n	n	n	n	n
O=C(Nc1ccc(F)cc1)Nc1csc2ccccc12	n	n	74.8	n	n	n
CC(=O)OCCNc1nc(-c2ccccc2)nc2ccccc12	n	n	58	n	n	n
COc1ccc(C(CNC(=O)C(C)Oc2ccc(Br)cc2)N2CCOCC2)cc1 (stereo unspecified)	n	n	49.3	n	n	n
Fc1ccccc1N=C1NN=C(c2ccccc2)CS1	n	n	n	n	n	n
Cc1ncc(N=Nc2ccccc2Cl)c(-c2ccccc2)n1	n	n	n	n	n	n
Cc1cc(Nc2ccccc2)n(-c2ccccc2)n1	n	n	n	n	n	n
CC(NC(=O)CN(C)S(=O)(=O)c1cccc2nsnc12)c1ccccc1 (stereo unspecified)	n	n	n	n	n	n
CCCCS(=O)(=O)/C=C\C1C2C=CC(C2)C1S(=O)(=O)CCCC (stereo unspecified)	n	n	n	n	n	n
CCC(=O)N1Cc2cc(C(=O)N(C)C)nc(-c3cccc(-c4cncnc4)c3)c2[C@@H]1CCO	n	x	x	n	x	x
CCSc1n[nH]c2nc3c(c(=O)n12)C1(CCCC1)Cc1ccccc1-3	n	n	51	n	n	n
Brc1ccc2[nH]c3c(NCc4ccccn4)ncnc3c2c1	n	n	78.0	n	n	n
O=C(CSc1nc2c(cnn2-c2cccc(Cl)c2)c(=O)[nH]1)NCC1CCCO1 (stereo unspecified)	n	n	n	n	n	n
COc1ccc(-c2nc3cc(C)ccn3c2NC(=O)c2ccccc2OC)cc1	n	n	53	n	n	n
Cc1cc(F)ccc1-c1cc(C(=O)NC(C)C)[nH]n1	n	x	x	n	x	x
Cc1ccn2c(NC3CCCC3)c(-c3ccccn3)nc2c1	n	n	77	n	n	n
COCCOc1cc(Nc2nnc(C(F)(F)F)s2)c(Cl)cc1Cl	n	n	n	n	n	n
COc1ccc(-c2csc(Nc3cc(C)ccn3)n2)cc1C	n	n	n	n	n	n
CCCc1cc(=O)oc2cc(C)cc(OCC(=O)Nc3ccccn3)c12	n	n	n	n	n	n
CC(C)C[C@@H](CN)NC(=O)c1nc[nH]c1C(=O)N[C@@H](CC(C)C)C(=O)CNC[C@H](C)NC(=O)c1nc[nH]c1C(=O)N[C@@H](CC(=O)O)C(=O)O	n	x	x	n	x	x
CS(=O)(=O)c1ccc(C(=O)OCc2nnc(-c3ccccc3)o2)cc1[N+](=O)[O-]	n	x	x	56	x	x
O=C(Nc1ccccc1)n1ccc(-c2ccc(-n3ccnc3)cc2)n1	x	n	83	x	n	n
Cc1ccnc(Nc2nc(-c3ccc(O)c(O)c3)cs2)c1	n	n	55	n	n	n
N#C/C(C(=O)Nc1ccc(Cl)cc1)=C(/S)Nc1ccccc1	n	n	n	57	n	n
SMILES	SENP8 block-1	SENP7 block	AHR act	EBI2 antag	SENP6 block	SENP8 block-2
COc1cc(NS(=O)(=O)c2ccc(NC(=O)/C(=C\c3ccccc3OC)NC(=O)c3ccccc3)cc2)nc(OC)n1	n	n	n	n	n	n
O=c1cc(-c2ccccc2Cl)oc2c(Br)ccc(O)c12	n	n	47.4	n	n	n
C=CCOc1ccccc1C(=O)/C=C1/C(=O)Nc2ccccc21	n	n	n	53	n	n
NNc1nc2c(Cl)ccc(Cl)c2s1	n	n	55.7	n	n	n
CCC1(c2ccc(F)cc2)NC(=O)N(CC(=O)N2CCN(C(=O)c3cccs3)CC2)C1=O (stereo unspecified)	n	n	x	n	n	n
COc1ccccc1C(=O)Nc1nc(-c2cccs2)c(NC(C)=O)s1	n	n	71.7	n	n	n
COc1cc2ccccc2cc1C(=O)Nc1cc(C)ccn1	n	n	56.2	n	n	n
O=C(Nc1ccc(Br)cc1)c1cccn1-c1ncc(C(F)(F)F)cc1Cl	n	n	62	n	n	n
CCCCOc1ccc(C(=O)Nc2ccc3c(c2)OCO3)cc1	n	n	n	n	n	n
CN(C)c1ccc(C=C2SC(=S)N(Cc3ccco3)C2=O)cc1	48	x	x	n	x	x
